Experimental data as given in PubChem BioAssay AID624162 (National Center for Advancing Translational Sciences (NCATS), 2012).
The list shows a part of the results. Records with an inconclusive call do not appear. Activity calls are given as the source filed them. Calls come from the whole dose curve; as a rule, active = well fitted inhibition curve with a large enough effect; inconclusive = small, poorly fitted or top-dose-only effect; inactive = no such curve, though single readings can be large or run the other way.

The compounds below were run against Histone-lysine N-methyltransferase 2A (Homo sapiens) (UniProt Q03164) (assay: qHTS Fluorescence Polarization (FP) Assay for Inhibitors of MLL CXXC domain - DNA interaction: HTRF Assay). Settings: MLL CXXC-DNA binding, biochemical; series mostly up to 172 µM.
Sequence of Histone-lysine N-methyltransferase 2A (Homo sapiens) (Q03164 whole entry, looked up, the tested form may be a part): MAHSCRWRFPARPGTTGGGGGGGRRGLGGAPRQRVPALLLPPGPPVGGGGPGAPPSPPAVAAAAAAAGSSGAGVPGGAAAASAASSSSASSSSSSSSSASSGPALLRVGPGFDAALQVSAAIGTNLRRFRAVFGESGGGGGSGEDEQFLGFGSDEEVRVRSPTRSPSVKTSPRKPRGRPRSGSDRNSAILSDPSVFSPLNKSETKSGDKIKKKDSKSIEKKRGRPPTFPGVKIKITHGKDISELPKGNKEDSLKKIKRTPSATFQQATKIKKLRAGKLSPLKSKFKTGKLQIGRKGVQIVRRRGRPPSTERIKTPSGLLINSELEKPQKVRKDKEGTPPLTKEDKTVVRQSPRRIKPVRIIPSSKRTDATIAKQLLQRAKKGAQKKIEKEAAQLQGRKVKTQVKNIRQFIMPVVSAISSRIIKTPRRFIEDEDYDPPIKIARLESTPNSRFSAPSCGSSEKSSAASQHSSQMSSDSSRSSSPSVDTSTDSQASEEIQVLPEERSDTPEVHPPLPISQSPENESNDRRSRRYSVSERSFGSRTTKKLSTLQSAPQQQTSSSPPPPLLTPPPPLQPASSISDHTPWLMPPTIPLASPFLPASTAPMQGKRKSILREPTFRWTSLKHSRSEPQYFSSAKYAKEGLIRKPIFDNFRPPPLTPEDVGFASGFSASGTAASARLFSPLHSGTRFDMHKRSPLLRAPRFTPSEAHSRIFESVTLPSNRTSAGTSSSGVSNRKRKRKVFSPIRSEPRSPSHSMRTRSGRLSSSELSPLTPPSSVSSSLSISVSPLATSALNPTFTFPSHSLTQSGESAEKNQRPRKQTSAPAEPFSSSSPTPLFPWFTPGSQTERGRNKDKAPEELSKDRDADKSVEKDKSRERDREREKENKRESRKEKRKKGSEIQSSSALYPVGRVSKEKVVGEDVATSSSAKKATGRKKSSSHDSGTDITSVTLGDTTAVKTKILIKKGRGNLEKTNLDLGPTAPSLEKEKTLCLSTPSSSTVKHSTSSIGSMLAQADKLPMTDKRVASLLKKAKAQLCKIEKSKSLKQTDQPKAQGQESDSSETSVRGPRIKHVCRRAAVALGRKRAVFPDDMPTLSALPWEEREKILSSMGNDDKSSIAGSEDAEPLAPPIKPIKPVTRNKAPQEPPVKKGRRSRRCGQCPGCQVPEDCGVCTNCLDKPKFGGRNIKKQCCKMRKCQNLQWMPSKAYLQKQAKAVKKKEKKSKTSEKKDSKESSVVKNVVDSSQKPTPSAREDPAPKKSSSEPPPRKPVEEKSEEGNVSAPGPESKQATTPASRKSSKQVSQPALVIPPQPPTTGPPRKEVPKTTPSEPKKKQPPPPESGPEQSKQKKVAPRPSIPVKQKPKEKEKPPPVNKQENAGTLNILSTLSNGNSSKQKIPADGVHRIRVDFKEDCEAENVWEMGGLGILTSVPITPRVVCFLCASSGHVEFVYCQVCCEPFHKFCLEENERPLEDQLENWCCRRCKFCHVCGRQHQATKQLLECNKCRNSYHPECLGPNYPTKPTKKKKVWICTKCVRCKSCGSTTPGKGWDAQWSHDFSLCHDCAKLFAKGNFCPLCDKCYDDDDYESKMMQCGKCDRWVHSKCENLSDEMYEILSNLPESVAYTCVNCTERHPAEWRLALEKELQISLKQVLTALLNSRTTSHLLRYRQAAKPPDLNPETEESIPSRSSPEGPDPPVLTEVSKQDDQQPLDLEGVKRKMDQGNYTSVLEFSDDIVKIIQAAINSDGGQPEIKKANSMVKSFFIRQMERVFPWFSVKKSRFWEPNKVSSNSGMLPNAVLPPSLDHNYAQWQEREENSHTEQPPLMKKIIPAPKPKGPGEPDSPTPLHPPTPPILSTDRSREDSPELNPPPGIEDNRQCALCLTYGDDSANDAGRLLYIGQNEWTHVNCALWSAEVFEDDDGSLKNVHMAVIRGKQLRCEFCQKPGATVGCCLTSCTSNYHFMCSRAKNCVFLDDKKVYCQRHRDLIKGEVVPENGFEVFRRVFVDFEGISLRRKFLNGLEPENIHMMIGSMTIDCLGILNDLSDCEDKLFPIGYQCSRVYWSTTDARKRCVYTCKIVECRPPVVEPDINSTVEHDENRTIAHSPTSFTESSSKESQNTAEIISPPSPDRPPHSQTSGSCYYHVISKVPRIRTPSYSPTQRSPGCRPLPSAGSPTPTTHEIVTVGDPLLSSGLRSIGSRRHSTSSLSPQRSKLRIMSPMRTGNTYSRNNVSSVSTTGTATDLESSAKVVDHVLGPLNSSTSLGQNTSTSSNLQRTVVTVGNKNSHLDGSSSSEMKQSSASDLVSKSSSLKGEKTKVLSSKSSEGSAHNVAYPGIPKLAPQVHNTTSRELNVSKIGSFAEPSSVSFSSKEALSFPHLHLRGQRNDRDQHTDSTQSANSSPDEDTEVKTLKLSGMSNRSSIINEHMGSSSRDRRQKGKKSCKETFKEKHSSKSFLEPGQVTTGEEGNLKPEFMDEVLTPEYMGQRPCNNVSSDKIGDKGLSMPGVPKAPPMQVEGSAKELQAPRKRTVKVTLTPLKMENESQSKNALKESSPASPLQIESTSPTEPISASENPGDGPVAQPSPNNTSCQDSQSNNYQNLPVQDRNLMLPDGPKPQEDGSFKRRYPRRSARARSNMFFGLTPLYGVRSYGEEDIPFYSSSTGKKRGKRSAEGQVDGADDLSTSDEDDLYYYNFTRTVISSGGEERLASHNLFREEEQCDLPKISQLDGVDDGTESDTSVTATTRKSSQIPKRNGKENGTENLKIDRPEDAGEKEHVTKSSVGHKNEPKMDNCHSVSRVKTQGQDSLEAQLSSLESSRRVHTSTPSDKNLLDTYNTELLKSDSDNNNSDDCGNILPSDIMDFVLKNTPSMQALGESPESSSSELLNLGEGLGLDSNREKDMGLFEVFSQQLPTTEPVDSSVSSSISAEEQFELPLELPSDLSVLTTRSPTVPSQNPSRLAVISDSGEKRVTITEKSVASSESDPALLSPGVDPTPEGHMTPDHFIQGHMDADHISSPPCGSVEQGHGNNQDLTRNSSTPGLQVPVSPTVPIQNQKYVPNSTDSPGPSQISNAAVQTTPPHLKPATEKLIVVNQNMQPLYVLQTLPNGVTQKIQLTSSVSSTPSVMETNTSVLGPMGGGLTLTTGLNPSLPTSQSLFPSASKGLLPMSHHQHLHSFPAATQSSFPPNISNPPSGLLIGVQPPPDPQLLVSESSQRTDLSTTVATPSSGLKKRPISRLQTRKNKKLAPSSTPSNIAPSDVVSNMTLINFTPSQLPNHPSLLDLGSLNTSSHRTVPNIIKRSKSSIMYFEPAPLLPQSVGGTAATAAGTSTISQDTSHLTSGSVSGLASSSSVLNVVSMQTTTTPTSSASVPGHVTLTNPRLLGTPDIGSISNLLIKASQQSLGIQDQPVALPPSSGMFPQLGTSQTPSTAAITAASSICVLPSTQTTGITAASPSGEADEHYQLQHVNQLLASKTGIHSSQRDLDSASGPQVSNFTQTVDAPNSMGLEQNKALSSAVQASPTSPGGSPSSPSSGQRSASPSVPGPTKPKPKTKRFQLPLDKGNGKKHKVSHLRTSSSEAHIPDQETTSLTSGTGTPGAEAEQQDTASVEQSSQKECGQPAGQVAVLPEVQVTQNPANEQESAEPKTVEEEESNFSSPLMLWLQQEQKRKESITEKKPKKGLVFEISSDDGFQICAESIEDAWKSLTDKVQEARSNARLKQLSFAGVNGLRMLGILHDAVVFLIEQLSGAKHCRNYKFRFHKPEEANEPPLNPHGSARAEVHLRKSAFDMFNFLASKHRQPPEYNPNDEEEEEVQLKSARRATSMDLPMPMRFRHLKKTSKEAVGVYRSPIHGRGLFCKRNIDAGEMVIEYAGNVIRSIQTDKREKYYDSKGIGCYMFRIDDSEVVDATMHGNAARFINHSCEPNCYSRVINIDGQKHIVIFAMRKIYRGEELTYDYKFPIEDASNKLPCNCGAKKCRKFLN
Source text: The MLL (Mixed Lineage Luekemia) gene is involved in chromosomal translocation that results in either acute lymphoid leukemia (ALL) or acute myeloid leukemia (AML). Chromasomal translocation of MLL gene is responsible for the fusion of N-terminal MLL to more than 60 different partner genes in frame. Many of the MLL partner genes contain transcription activation domains or function as transcriptional activators. Despite the heterogeneity of fusion partners, the N-terminus of MLL fusion proteins always consists of the N-terminal menin binding motif and the CXXC domain. The MLL-CXXC domain specifically recognizes unmethylated CpG sequences of the HOX-A gene. Disruption of the MLL-CXXC and HOX-A gene interaction leads to down regulation of HOX-A gene expression and may potentially reverse leukemogenesis. We have miniaturized and optimized an in-vitro assay to screen for inhibitors of the MLL-CXXC domain and HOX-A DNA interaction, which could have utility in MLL fusion leukemias.
This is a hit validation assay that tests this hits identified in the primary screen in this secondary screen, using an HTRF a read-out.
NIH Molecular Libraries Probe Production Network [MLPCN]
NIH Chemical Genomics Center [NCGC]
PI Name: John Bushweller, University of Virgina
One microliter of 7microM GST-MLL-CXXC solution prepared in assay buffer (50 mM TRIS-HCl pH 7.5, 50 mM NaCl, 1 mM DTT, 0.05% BSA) was dispesed into a 1536 well plate. Compound solution and unlabeled HOX-A9 was tranferred into the assay plate using the Kalypsys 1536-pin tool and incubated at room temperature for 5 min. One microL of 50nM Biotinylated-HOX-A9 solution prepared in assay buffer was dispensed into the assay plate; centrifuge for 30 seconds at 1000 RPM; and incubated for 30 min at room temperature. Next, 3 microL/well detection reagent mixture of 2.8 nM Eu3+-Cryptate-anti-GST-AB and 100 nM Streptavidin linked XL665 (Cisbio, MA) was added. RT-FRET read was taken after 60min of room temp incubation using the PerkinElmer Envision plate reader equipped with Eu3+ HTRF optimized filter set; EX 337nm / EM […].
Note: nearly all actives have a fitted effect of over 80% in size.

outcome, inactive:
O=C1NN(c2ccccc2)C(=O)/C1=C/c1ccc(-c2cccc(C(=O)O)c2)o1
COc1ccc(-c2onc3ccc(C(C)=O)cc23)cc1
COc1cc(/C=C2/C(=O)NN(c3ccc(F)cc3)C2=O)cc([N+](=O)[O-])c1O
COc1ccc(S(=O)(=O)/N=C2\C=C(NS(=O)(=O)c3ccccc3)C(=O)c3ccccc32)cc1
